Test results reported in PubChem BioAssay AID540276 (National Center for Advancing Translational Sciences (NCATS), 2011).
In all, about 300,000 compounds went through this assay and about 5,400 (1.8%) were called active. Another 28% or so got no clear call; they are omitted. The sample holds actives, similar compounds and a random draw of the others, so the mix is not that of the screen. Values without a mark were called inactive. Calls follow the shape of the full dose curve; tested in HEK293 cells.

assay: qHTS for inhibitors of binding or entry into cells for Marburg Virus; conditions: Marburg virus pseudotyped entry inhibition, cell reporter; series mostly up to 37.8 µM; activity change, negative = inhibition: at the top concentration
% is scaled to controls: 0 for no effect and ±100 for the full control effect; potency is read from the fitted curve at half-maximal effect.

Structure (SMILES)	activity change, negative = inhibition	Potency
Cn1c(SCC(=O)N2CCCc3ccccc32)nc2ccccc2c1=O	–	12.6 µM (active)
Cc1ccc(-c2nnc(-c3ccc(NC(=O)c4cccs4)cc3)o2)cc1	–	11.6 µM (active)
CC(OC(=O)c1ccc(Cl)cc1O)C(=O)NCCC1=CCCCC1 (configuration not stated)	27.6%	–
O=C(c1ccccc1)c1ccc(OCC(O)CN2CCCC2)cc1 (configuration not stated)	-24% [at 46.1 µM]	–
C/C(CC(=O)Nc1ccc(C)cc1C)=N\NC(=O)C(C)C	24.7% [at 46.1 µM]	–
Cc1cccc(OCC(=O)Nc2ccc(C(=O)O)cc2NC(=O)COc2cccc(C)c2)c1	-5.1%	–
Cc1ccc2cc(CN(c3ccc(C)c(C)c3)S(C)(=O)=O)c(=O)[nH]c2c1	–	10 µM (active)
CCN(CC(=O)Nc1ccc(OC)cc1)C(=O)c1ccc(Cl)c(S(=O)(=O)N2CCCC2)c1	1.55%	–
Cc1c(Cl)c([N+](=O)[O-])nn1CC(=O)NCCCN1CCOCC1	-0.45% [at 46.1 µM]	–
CN(Cc1ccccc1)Cc1ccccc1F	-10.3%	–
Cc1ccc(S(=O)(=O)N(CC(=O)NCc2ccco2)c2ccccc2C)cc1	22.1% [at 46.1 µM]	–
Cc1nc(CN(C)C(=O)CC2C(=O)NCCN2Cc2ccc(F)cc2)cs1 (configuration not stated)	0.836%	–
Cn1c(=O)c2c(nc(NCCNC(=O)c3ccco3)n2Cc2ccccc2F)n(C)c1=O	-2.49% [at 46.1 µM]	–
COc1ccc(-n2cc(CN(C)Cc3n[nH]c(=O)[nH]3)c(-c3cccc(F)c3)n2)cc1	-18.4% [at 46.1 µM]	–
CCOC(=O)CCC(NC(=O)c1ccc(CNc2nc3cc(C(F)(F)F)ccc3nc2C(=O)OCC)cc1)C(=O)OCC (configuration not stated)	6.18%	–
N=c1n(CCc2ccccc2)c2ccccc2n1Cc1ccccc1F	–	5.17 µM (active)
CN(C)c1ccc(NC(=S)N(CCc2ccccc2)C2CC(=O)N(c3c(Cl)cccc3Cl)C2=O)cc1 (configuration not stated)	–	4.47 µM (active)
COC(CNC(=O)c1ccc2c(c1)ncn2-c1cc(C)cc(C)c1)OC	0.48% [at 46.1 µM]	–
CCOC(=O)C1CCN(S(=O)(=O)c2ccc3c(c2)N(C(C)=O)CCO3)CC1	-20.1% [at 46.1 µM]	–
Cc1ccc(NC(=O)c2ccccn2)cc1S(=O)(=O)N1CCOCC1	1.1%	–
O=C(Cc1cccc2ccccc12)Nc1ccc2oc(-c3ccccc3)nc2c1	22.7%	–
COc1ccc([C@H]2C(C#N)=C(N)Oc3n[nH]c(C)c32)cc1CSc1ccccn1	-7.9%	–
Cc1nn2c3cc(N4CCOCC4)ccc3nc2c2ccccc12	-9.17%	–
C=CCNC(=O)C1CC2c3ccccc3C1c1ccccc12 (configuration not stated)	1.85%	–
O=C(Nc1ccc(Cl)cn1)[C@H]1CCCN1S(=O)(=O)c1ccccc1	-25.6%	–
C=C(C)C(=O)Nc1cccc(C(C)=O)c1	-7.5%	–

Structure (SMILES)	activity change, negative = inhibition	Potency
O=C(Nc1cccc(S(=O)(=O)NC2=NCCC2)c1)c1ccc(F)cc1F	-0.493% [at 46.1 µM]	–
COc1ccc2nc(Nc3nc4cc5c(cc4s3)OCCO5)sc2c1	6.42%	–
Cc1cccc2nc(CSc3nc4[nH]ncc4c(=O)n3-c3cccc(Cl)c3)cc(=O)n12	–	7.31 µM (active)
Cc1ccc(-c2cc(C(=O)N/N=C/C=C/c3ccco3)c3ccccc3n2)cc1C	–	2.51 µM (active)
COc1ccc(Br)cc1CN(C)C(=O)C1CC(=O)N(C2CCCC2)C1 (configuration not stated)	-19.1%	–
O=C(NCCc1cccc(F)c1)C1CCCN(c2nc3ccccc3s2)C1 (configuration not stated)	-29.4% [at 46.1 µM]	–
COc1cc(/C=N/NC(=O)c2ccccc2)ccc1OS(=O)(=O)c1ccccc1	–	9.2 µM (active)
CCC(=O)N(Cc1ccccc1)c1ccccn1	9.74%	–
CCOC(=O)C1=C(c2ccccc2)Nc2ncnn2C1c1ccc(Cl)cc1 (configuration not stated)	4.14% [at 46.1 µM]	–
O=C(Nc1cc(C(F)(F)F)ccc1Cl)C(=O)N1CCCCC1	10.1%	–
CCN1CCN(c2nc(Nc3cccc(F)c3)nc(N)c2[N+](=O)[O-])CC1	–	12.6 µM (active)
CN(C)/N=C/c1cn(-c2ccccc2)nc1-c1cccnc1	10.5% [at 46.1 µM]	–
CCCCC(=O)NC(c1ccc(OC)c(OC)c1)c1ccc2cccnc2c1O (configuration not stated)	–	3.16 µM (active)
CC(CC(=O)Nc1ccc(F)cc1F)S(=O)(=O)c1ccc2c(c1)NC(=O)CO2 (configuration not stated)	-5.28% [at 46.1 µM]	–
CC(C)=CCCC(C)=CCN1C(=O)[C@]2(OCCC=C[C@H]2C)c2ccccc21	2.91% [at 14.2 µM]	–
COC(=O)Cc1nc2c(N)nc(N)nc2[nH]c1=O	-8.16% [at 46.1 µM]	–
CCOc1ccc(C(O)Cc2nc3ccccc3n2C)cc1 (configuration not stated)	14.5%	–
CCOc1ccc(S(=O)(=O)N2CCN(C(=O)c3oc4ccccc4c3C)CC2)cc1	-34.1%	–
Cc1ccc(-c2nn(-c3ccccc3)cc2/C=N/NC(=O)c2ccc3c(c2)OCO3)cc1	-17.5%	–
Cc1ccc(NC(=O)CSCC(=O)Nc2sccc2C#N)cc1	3.12%	–
O=C(CC1SC(N2CCCC2)=NC1=O)Nc1ccc(C(=O)NCCc2ccc(F)cc2)cc1 (configuration not stated)	16.2%	–
COc1ccc(C)cc1NC(=S)N1CCOCC1	-15.3% [at 46.1 µM]	–
COc1ccc(S(=O)(=O)NCCc2c[nH]c3ccccc23)cc1OC	-2.61% [at 46.1 µM]	–
Cc1ccc2c(c1)N(CC(=O)NCC1CCCO1)C(=O)CO2 (configuration not stated)	1.4% [at 46.1 µM]	–
CCOc1ccc(-c2noc(CCC(=O)NC3CCCC3)n2)cc1OC	-10.6% [at 46.1 µM]	–
COc1ccc(-c2nn(-c3ccccc3)cc2CN2CCCO2)c(F)c1	-6.45% [at 46.1 µM]	–
